Assay results from the supplement of paper PMC10849652.
About 7,900 targets were measured; listed, in parts, are those with a hit and a random draw of the rest. About 0.6% of all pairs of compound and target were hits. Values without a mark were called inactive.

Tests used:
Experiment in all cases: log2 fold change, soluble protein after heating vs DMSO (PISA); higher = thermal stabilisation; K562 cells, 10 uM, 30 min; active = over 0.2 and 3.5 SD of the protein, either way, in both replicates (recomputed)
[1] = compound: CS(=O)(=O)c1ccc(-c2cnc(N)c(C(=O)Nc3ccccc3)n2)cc1
Outline: (§1)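 Quantification of soluble protein used TMTpro 16plex LC-MS/MS, with channel sums equalised. Samples were the supernatant after 21,000xg for 90 min of pooled aliquots from K562 cells (2×10^6 cells/mL) treated with 10 μM compound for 30 min, heated for 3 min over 48°C-58°C, and extracted in PBS with 0.5% NP-40 at 4°C. Values, from duplicates, describe thermal stability against control samples on a log2 fold-change scale.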

crizotinib = compound: C[C@@H](Oc1cc(-c2cnn(C3CCNCC3)c2)cnc1N)c1c(Cl)ccc(F)c1Cl [crizotinib]
Outline: as §1

[2] = compound: C[C@@H]1COCCN1C2=NC(=NC(=C2)C3(CC3)S(=O)(=O)C)C4=C5C=CNC5=CC=C4
Outline: as §1

[3] = compound: C[C@H](C1=CC=C(C=C1)C(=O)NC2=C3C=CNC3=NC=C2)N
Outline: as §1

duvelisib = compound: C[C@H](Nc1ncnc2nc[nH]c12)c1cc2cccc(Cl)c2c(=O)n1-c1ccccc1 [duvelisib]
Outline: as §1

gandotinib = compound: Cc1cc(Nc2cc(CN3CCOCC3)c3nc(C)c(Cc4ccc(Cl)cc4F)n3n2)n[nH]1 [gandotinib]
Outline: as §1

tozasertib = compound: Cc1cc(Nc2cc(N3CCN(C)CC3)nc(Sc3ccc(NC(=O)C4CC4)cc3)n2)n[nH]1 [tozasertib]
Outline: as §1

[4] = compound: Cc1cc(SCc2sc(-c3ccc(C(F)(F)F)cc3)nc2C)ccc1OCC(=O)O
Outline: as §1

doramapimod = compound: Cc1ccc(-n2nc(C(C)(C)C)cc2NC(=O)Nc2ccc(OCCN3CCOCC3)c3ccccc23)cc1 [doramapimod]
Outline: as §1

ispinesib = compound: Cc1ccc(C(=O)N(CCCN)[C@@H](c2nc3cc(Cl)ccc3c(=O)n2Cc2ccccc2)C(C)C)cc1 [ispinesib]
Outline: as §1

bafetinib = compound: Cc1ccc(NC(=O)c2ccc(CN3CC[C@H](N(C)C)C3)c(C(F)(F)F)c2)cc1Nc1nccc(-c2cncnc2)n1 [bafetinib]
Outline: as §1

[5] = compound: Cc1cccc(CC(=O)N2CCc3c2ccc(-c2cn(C)c4ncnc(N)c24)c3F)n1
Outline: as §1

nilotinib = compound: Cc1cn(-c2cc(NC(=O)c3ccc(C)c(Nc4nccc(-c5cccnc5)n4)c3)cc(C(F)(F)F)c2)cn1 [nilotinib]
Outline: as §1

[6] = compound: Cc1nc(Nc2n[nH]c3c2CN(C(=O)N[C@H](CN(C)C)c2ccccc2)C3(C)C)c2sccc2n1
Outline: as §1

dasatinib = compound: Cc1nc(Nc2ncc(C(=O)Nc3c(C)cccc3Cl)s2)cc(N2CCN(CCO)CC2)n1 [dasatinib]
Outline: as §1

[7] = compound: Cc1ncc(-c2ccnc(Nc3ccc(S(C)(=O)=O)cc3)n2)n1C(C)C
Outline: as §1

[8] = compound: Cn1cc(-c2ccc3c(c2)CCN3C(=O)Cc2cccc(C(F)(F)F)c2)c2c(N)ncnc21
Outline: as §1

[9] = compound: Cn1cc(-c2ccc3nnc(C(F)(F)c4ccc5ncccc5c4)n3n2)cn1
Outline: as §1

tipifarnib = compound: Cn1cncc1[C@@](N)(c1ccc(Cl)cc1)c1ccc2c(c1)c(-c1cccc(Cl)c1)cc(=O)n2C [tipifarnib]
Outline: as §1

mubritinib = compound: FC(F)(F)c1ccc(/C=C/c2nc(COc3ccc(CCCCn4ccnn4)cc3)co2)cc1 [mubritinib]
Outline: as §1

Chain of UniProt P78356 (P78356 whole entry, looked up): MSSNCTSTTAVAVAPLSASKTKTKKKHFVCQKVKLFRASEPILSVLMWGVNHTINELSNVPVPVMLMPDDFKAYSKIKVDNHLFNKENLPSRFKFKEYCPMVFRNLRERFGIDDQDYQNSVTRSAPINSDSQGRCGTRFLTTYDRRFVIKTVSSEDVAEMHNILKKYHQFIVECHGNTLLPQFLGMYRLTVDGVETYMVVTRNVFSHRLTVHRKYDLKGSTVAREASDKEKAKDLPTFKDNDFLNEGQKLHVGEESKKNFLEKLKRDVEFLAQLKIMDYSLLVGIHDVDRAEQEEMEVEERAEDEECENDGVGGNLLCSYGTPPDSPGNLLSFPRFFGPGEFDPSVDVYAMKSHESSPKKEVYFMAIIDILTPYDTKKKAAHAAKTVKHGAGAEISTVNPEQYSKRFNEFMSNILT
Chain of UniProt P46020 (P46020 whole entry, looked up): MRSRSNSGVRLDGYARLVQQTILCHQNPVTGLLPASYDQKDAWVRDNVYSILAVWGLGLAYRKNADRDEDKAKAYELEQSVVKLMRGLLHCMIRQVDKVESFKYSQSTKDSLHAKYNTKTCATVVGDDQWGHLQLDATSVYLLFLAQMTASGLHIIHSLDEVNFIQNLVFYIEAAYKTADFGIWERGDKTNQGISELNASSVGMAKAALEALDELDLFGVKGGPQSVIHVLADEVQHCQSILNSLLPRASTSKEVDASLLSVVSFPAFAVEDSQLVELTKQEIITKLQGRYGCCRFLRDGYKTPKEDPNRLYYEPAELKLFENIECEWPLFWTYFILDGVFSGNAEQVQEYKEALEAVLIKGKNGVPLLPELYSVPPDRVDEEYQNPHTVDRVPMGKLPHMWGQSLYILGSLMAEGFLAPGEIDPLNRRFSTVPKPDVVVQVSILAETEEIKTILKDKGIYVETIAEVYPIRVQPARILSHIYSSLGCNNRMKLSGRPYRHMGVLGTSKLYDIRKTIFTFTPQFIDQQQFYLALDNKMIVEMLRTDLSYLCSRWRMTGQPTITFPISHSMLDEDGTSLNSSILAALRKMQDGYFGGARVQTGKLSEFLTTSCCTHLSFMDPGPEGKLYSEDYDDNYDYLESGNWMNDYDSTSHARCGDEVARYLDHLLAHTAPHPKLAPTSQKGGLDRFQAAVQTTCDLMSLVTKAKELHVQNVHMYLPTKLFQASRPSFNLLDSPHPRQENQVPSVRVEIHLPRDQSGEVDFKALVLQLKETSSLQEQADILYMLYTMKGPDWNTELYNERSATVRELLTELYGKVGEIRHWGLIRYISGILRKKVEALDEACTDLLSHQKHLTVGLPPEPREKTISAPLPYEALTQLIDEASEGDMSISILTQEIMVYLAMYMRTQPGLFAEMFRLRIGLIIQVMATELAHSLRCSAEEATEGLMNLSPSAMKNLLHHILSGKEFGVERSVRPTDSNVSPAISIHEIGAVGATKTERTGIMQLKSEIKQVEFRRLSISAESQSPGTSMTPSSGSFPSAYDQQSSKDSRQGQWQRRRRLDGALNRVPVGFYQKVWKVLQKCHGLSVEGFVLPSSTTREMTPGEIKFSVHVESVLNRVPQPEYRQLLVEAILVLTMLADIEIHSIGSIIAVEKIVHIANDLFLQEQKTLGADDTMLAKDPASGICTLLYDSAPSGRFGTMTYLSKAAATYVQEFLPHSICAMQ
Chain of UniProt Q13131 (Q13131 whole entry, looked up): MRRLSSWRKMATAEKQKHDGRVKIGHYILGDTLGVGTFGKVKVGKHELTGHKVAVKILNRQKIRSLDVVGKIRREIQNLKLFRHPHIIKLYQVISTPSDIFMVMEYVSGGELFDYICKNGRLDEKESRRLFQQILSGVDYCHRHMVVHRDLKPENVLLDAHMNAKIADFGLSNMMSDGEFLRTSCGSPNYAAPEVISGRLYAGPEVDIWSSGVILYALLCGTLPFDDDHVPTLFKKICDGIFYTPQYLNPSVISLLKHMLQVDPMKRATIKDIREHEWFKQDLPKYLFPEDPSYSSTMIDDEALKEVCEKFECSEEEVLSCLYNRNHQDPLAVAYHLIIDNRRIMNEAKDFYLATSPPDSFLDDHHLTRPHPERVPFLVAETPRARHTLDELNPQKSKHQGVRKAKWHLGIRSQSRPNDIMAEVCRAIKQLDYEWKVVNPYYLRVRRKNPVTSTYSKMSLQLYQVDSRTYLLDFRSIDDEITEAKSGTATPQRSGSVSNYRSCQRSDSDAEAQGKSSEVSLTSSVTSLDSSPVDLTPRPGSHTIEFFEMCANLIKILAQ
Chain of UniProt P48556 (P48556 whole entry, looked up): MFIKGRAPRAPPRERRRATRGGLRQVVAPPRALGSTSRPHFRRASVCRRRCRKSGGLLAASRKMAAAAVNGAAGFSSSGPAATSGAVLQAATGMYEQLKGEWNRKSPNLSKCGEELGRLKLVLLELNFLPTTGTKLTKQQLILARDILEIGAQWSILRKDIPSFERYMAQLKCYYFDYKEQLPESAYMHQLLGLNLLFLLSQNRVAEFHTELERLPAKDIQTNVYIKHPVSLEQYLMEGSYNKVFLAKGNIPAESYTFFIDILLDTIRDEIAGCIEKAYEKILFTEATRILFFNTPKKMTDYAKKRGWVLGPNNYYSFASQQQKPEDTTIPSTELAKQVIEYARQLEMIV
Chain of UniProt Q86YH6 (Q86YH6 whole entry, looked up): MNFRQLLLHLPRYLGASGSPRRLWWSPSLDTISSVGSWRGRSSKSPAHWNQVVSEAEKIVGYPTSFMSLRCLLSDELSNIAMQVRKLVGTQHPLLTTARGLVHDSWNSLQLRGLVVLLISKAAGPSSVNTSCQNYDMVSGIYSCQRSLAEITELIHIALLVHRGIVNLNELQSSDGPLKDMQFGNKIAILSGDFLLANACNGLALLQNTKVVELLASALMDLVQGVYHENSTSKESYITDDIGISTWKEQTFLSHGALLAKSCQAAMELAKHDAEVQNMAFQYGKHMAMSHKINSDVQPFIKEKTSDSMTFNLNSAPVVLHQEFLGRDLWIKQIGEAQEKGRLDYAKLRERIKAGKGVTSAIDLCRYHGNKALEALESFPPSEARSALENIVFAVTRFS
Chain of UniProt Q14671 (Q14671 whole entry, looked up): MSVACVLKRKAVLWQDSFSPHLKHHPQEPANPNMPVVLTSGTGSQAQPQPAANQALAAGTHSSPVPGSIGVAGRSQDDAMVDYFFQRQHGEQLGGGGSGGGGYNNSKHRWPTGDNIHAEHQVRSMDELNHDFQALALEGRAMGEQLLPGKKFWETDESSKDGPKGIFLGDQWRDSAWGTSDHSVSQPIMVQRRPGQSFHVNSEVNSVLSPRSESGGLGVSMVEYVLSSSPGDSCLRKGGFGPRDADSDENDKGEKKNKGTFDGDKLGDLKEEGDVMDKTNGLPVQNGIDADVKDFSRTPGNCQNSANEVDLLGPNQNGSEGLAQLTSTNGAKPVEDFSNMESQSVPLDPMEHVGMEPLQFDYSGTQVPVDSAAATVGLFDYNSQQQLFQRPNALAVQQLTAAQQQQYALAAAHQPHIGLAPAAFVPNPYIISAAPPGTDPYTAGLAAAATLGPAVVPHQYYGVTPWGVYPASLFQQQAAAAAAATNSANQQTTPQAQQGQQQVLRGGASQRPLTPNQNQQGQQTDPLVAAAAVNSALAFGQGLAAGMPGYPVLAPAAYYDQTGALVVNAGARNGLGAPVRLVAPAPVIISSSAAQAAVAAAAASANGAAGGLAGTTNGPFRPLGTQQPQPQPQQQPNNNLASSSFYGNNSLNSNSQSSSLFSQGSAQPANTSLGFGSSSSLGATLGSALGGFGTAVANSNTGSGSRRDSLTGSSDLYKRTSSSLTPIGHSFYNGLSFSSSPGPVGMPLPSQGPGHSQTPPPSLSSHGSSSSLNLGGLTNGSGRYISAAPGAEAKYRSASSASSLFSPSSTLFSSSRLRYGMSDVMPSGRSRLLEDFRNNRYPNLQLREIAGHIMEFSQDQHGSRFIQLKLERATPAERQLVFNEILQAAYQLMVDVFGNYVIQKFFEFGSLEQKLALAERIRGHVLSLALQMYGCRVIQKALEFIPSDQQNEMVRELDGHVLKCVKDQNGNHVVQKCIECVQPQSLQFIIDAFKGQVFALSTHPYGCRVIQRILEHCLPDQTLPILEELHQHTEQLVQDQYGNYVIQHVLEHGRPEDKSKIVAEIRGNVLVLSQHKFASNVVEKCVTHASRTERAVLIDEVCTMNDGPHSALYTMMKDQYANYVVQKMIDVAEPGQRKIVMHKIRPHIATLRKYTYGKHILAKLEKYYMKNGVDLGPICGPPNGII
Chain of UniProt Q99541 (Q99541 whole entry, looked up): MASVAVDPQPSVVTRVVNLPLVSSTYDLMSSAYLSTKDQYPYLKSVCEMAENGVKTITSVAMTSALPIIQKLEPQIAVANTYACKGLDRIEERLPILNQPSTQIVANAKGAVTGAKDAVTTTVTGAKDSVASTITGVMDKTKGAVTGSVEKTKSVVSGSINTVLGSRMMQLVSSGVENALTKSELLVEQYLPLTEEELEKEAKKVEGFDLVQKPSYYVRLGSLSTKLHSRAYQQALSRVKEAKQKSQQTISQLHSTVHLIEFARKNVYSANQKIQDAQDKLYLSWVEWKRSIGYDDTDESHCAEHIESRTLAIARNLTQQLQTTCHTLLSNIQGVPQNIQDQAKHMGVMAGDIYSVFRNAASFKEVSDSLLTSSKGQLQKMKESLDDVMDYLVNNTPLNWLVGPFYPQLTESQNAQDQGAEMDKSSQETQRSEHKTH
Chain of UniProt O15305 (O15305 whole entry, looked up): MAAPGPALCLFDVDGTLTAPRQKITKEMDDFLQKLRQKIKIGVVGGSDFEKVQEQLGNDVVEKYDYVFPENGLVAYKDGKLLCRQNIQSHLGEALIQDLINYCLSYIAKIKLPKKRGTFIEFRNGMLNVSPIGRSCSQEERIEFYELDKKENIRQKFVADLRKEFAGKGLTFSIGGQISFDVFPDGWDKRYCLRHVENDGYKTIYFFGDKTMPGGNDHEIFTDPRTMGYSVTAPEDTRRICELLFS
Chain of UniProt Q15185 (Q15185 whole entry, looked up): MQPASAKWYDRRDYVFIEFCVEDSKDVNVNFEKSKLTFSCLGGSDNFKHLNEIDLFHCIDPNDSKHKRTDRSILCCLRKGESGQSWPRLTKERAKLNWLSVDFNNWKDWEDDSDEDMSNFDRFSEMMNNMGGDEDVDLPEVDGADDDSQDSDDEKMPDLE

Target | log2 fold change [1] | log2 fold change (crizotinib) | log2 fold change [2] | log2 fold change [3] | log2 fold change (duvelisib) | log2 fold change (gandotinib) | log2 fold change (tozasertib) | log2 fold change [4] | log2 fold change (doramapimod) | log2 fold change (ispinesib) | log2 fold change (bafetinib) | log2 fold change [5] | log2 fold change (nilotinib) | log2 fold change [6] | log2 fold change (dasatinib) | log2 fold change [7] | log2 fold change [8] | log2 fold change [9] | log2 fold change (tipifarnib) | log2 fold change (mubritinib)
PLIN2 (UniProt Q99541) | -0.103 | -0.841 (active) | 0.054 | 0.03 | 0.098 | -0.31 | -0.086 | 0.031 | -0.092 | -2.6 (active) | -0.326 | 0.037 | 0.184 | 0.03 | -0.219 | 0.04 | -0.016 | 0.047 | -0.105 | 0.027
PIP4K2B (UniProt P78356) | 0.63 (active) | -0.01 | 0.048 | -0.072 | 0.028 | -0.031 | -0.025 | -0.009 | -0.055 | -0.007 | 0.258 | 0.011 | 0.085 | 0.05 | 0.139 | 0.538 (active) | 0.055 | 0.172 | -0.03 | -0.083
PISD (UniProt Q9UG56) | 0 | -0.023 | 0.045 | -0.018 | 0.044 | -0.004 | -0.025 | 0.036 | 0.006 | 0.02 | -0.042 | -0.007 | -0.053 | -0.003 | -0.029 | 0.105 | -0.068 | -0.02 | -0.005 | 0.103
PRKAA1 isoform 2 (UniProt Q13131) | 0 | -0.156 | -0.007 | -0.011 | 0.055 | -0.235 (active) | -0.044 | -0.036 | -0.019 | -0.003 | -0.096 | 0.035 | -0.029 | -0.206 (active) | -0.069 | -0.011 | 0.082 | 0.028 | -0.012 | -0.012
PTGES3 (UniProt Q15185) | 0.047 | 0.066 | 0.068 | -0.101 | 0.03 | -0.049 | 0.063 | 0.086 | -0.118 | 0.015 | -0.05 | 0.028 | -0.044 | -0.089 | -0.142 | -0.042 | 0.034 | 0.039 | -0.119 | -0.091
PSMD6 (UniProt Q15008) | 0.033 | -0.046 | -0.08 | 0.052 | -0.071 | -0.02 | 0.047 | 0.03 | 0.057 | 0.056 | 0.115 | 0.008 | 0.022 | 0.054 | 0.059 | -0.014 | -0.083 | -0.035 | 0.03 | -0.012
PITRM1 isoform 2 (UniProt Q5JRX3) | -0.042 | 0.01 | 0.094 | -0.023 | 0.072 | 0.038 | -0.029 | 0 | -0.014 | -0.38 (active) | -0.052 | -0.039 | -0.108 | 0.01 | -0.132 | -0.088 | 0.119 | -0.004 | 0.003 | 0.005
PDLIM7 (UniProt Q9NR12) | -0.01 | -0.075 | -0.002 | -0.05 | 0.019 | 0.026 | -0.002 | 0.004 | 0.012 | -0.075 | -0.01 | 0.107 | 0 | -0.078 | -0.036 | -0.01 | 0.006 | -0.048 | -0.091 | -0.042
PUM1 isoform 3 (UniProt Q14671) | 0.007 | -0.02 | -0.007 | 0.071 | 0.008 | -0.055 | 0.007 | 0.007 | -0.03 | 0.01 | -0.062 | 0.006 | -0.047 | -0.066 | -0.044 | -0.014 | 0.01 | 0 | -0.015 | 0.007
PDSS2 (UniProt Q86YH6) | -0.034 | 0.078 | 0.075 | -0.058 | -0.083 | 0.098 | -0.118 | 0.149 | 0.049 | -0.031 | 0.077 | 0.048 | 0.029 | 0.163 | 0.06 | -0.154 | 0.052 | 0.02 | -0.095 | –
PHKA1 (UniProt P46020) | -0.036 | -0.05 | -0.048 | 0.189 | -0.074 | -0.015 | 0.279 | 0.075 | 0.037 | -0.07 | 0.023 | -0.004 | -0.233 | -0.021 | -0.303 | 0.023 | 0.027 | -0.092 | 0.083 | -0.04
PSMD8 (UniProt P48556) | 0.034 | 0.011 | -0.053 | 0.156 | -0.016 | 0.002 | 0.008 | 0.059 | 0.028 | 0.015 | 0.089 | -0.013 | 0.039 | 0.054 | 0.029 | -0.031 | -0.07 | 0.009 | 0.117 | -0.032
PKM (UniProt P14618) | 0.003 | 0.021 | 0.013 | -0.044 | 0.007 | -0.013 | -0.026 | -0.029 | -0.019 | 0.02 | -0.023 | -0.012 | -0.011 | -0.004 | 0.024 | -0.009 | 0.015 | 0.006 | 0.005 | 0.035
PMM2 (UniProt O15305) | 0.006 | 0.08 | 0.013 | 0.012 | 0.056 | -0.045 | -0.017 | -0.031 | -0.015 | 0.009 | -0.098 | 0.003 | -0.291 (active) | -0.054 | -0.018 | -0.015 | 0.035 | 0.013 | 0.018 | 0.028
POLR2G (UniProt P62487) | 0.006 | 0.257 | 0.111 | 0.125 | 0.087 | 0.191 | -0.051 | -0.026 | -0.016 | 0.035 | -0.048 | -0.038 | 0.012 | 0.188 | 0.054 | 0.202 | 0.009 | 0.002 | 0 | 0.065
PSMD13 (UniProt Q9UNM6) | 0.048 | 0.008 | -0.012 | 0.092 | -0.028 | -0.016 | 0.062 | 0.052 | 0.026 | -0.008 | 0.126 | 0.003 | -0.002 | 0.082 | 0.023 | -0.018 | -0.114 | -0.008 | 0.095 | -0.019
